# “And” between values parts separate entries of the source, which are not always exact repeats. Identical values can stand only once. Results filed as inconclusive are left out. The source made the active and inactive calls. How the source made its calls: active means hit-call score of the fitted dose curve at least 0.9, where 1 is the maximum; inconclusive means response in the unintended direction; inactive means score below 0.9.
# Assay: TOX21_p53_BLA_p2_viability: Viability Assessment in the Tox21 HCT-116 p53 Agonism Beta-lactamase Assay, Phase 2 (AID 2283591);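 further: compound exposure lasted 16 h at 37 °C; actives lower the ATP signal meaning cytotoxicity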
# Procedure, shortened: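 HCT116 p53-bla cells, 4000/well, dosed after 5 h plating (217-fold dilution of DMSO stocks) and incubated 16 h at 37C. Viability taken as cellular ATP by CellTiter-Glo luminescence after 30 min RT; signal loss marks cytotoxicity.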
Structure (SMILES),outcome,AC50
CCC(COC(=O)CCS)(COC(=O)CCS)COC(=O)CCS,inactive,
CNC(=O)C[C@@H](N)C(=O)N[C@@H](C(=O)N[C@@H]1C(=O)N2[C@@H]1SC(C)(C)[C@@H]2C(=O)O)c1ccc(O)cc1,inactive,
N=C(N)N,inactive,
Cn1cc(S(C)=O)c(=O)c2ccc(F)cc21 (stereo not drawn),inactive,
CC1COc2ccccc2N1 (stereo not drawn),inactive,
COc1cc([C@H]2Oc3cc([C@H]4Oc5cc(O)cc(O)c5C(=O)[C@@H]4O)ccc3O[C@@H]2CO)ccc1O,inactive,
CCCCCCCCCCCCC(=O)O,inactive,
OCCN1C[C@H](O)[C@@H](O)[C@H](O)[C@H]1CO,inactive,
Cc1ccc(NC(=O)N(C)C)cc1NC(=O)N(C)C,inactive,
CCCCCCCN,inactive,
OCCN1CCN(CCCN2c3ccccc3C=Cc3ccccc32)CC1,inactive,
NC(=O)CCCCC(N)=O,inactive,
CCCC(=O)OC[C@@H](OC(=O)CCC)[C@@H](OC(=O)CCC)[C@H](Cn1c2nc(=O)[nH]c(=O)c-2nc2cc(C)c(C)cc21)OC(=O)CCC,inactive,
NC/C=C/C(=O)O,inactive,
Oc1cccc(-c2c3nc(c(-c4cccc(O)c4)c4ccc([nH]4)c(-c4cccc(O)c4)c4nc(c(-c5cccc(O)c5)c5ccc2[nH]5)CC4)C=C3)c1,,20.2 µM (active) and 17.5 µM (active)
O=C(O)c1ccc(NC2OC[C@@H](O)[C@H](O)[C@H]2O)cc1 (stereo partly drawn),inactive,
CCOC(=O)[C@H](CCc1ccccc1)N[C@@H](C)C(=O)N1Cc2ccccc2C[C@H]1C(=O)O,inactive,
CCCCCCCN(CC)CCCC(O)c1ccc(NS(C)(=O)=O)cc1 (stereo not drawn),inactive,
